{"source": "the supplement of paper PMC7695840", "key": {"[1]": {"system": "Staphylococcus aureus MW2 delta-mecA (mecA-)", "assay": "normalized GFP fluorescence (growth of mecA- strain) (fraction of control range); higher = more growth of mecA- strain", "conditions": "compound concentration: 150 uM; cefoxitin: subinhibitory; fluorescent label: GFP", "summary_of_the_method": "(§1)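 Pre-induced S. aureus MW2 cells with the gene (DsRed) and without it (GFP) were mixed 1:1 in LB holding a subinhibitory antibiotic dose set daily and grown on 150 μM compound (1.5% DMSO) in 1536-well plates, single replicate, for 20 h at 37 °C. DsRed (540/590) and GFP (485/520) readings were scaled per plate between single-strain control medians. Plates with high untreated ratios and rows with DsRed/GFP >10 were excluded.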"}, "[2]": {"system": "Staphylococcus aureus MW2 (mecA+)", "assay": "normalized DsRed fluorescence (growth of mecA+ strain) (fraction of control range); higher = more growth of mecA+ strain", "conditions": "compound concentration: 150 uM; cefoxitin: subinhibitory; fluorescent label: DsRed", "summary_of_the_method": "as §1"}}, "note": "Where a name gives a salt, the structure may show the parent alone.", "data": [{"smiles": "O=C1O[C@H]([C@@H](O)CO)C(O)=C1O", "values": [{"measurement": "normalized GFP fluorescence", "setting": "[1]", "value": 0.78}, {"measurement": "normalized DsRed fluorescence", "setting": "[2]", "value": 0.485}]}, {"smiles": "CC(=O)/N=c1/sc(S(N)(=O)=O)nn1C", "values": [{"measurement": "normalized GFP fluorescence", "setting": "[1]", "value": 0.574}, {"measurement": "normalized DsRed fluorescence", "setting": "[2]", "value": 0.53}]}, {"smiles": "Nc1c(Br)cc(Br)cc1CN[C@H]1CC[C@H](O)CC1", "note": "[Ambroxol HCl]", "values": [{"measurement": "normalized GFP fluorescence", "setting": "[1]", "value": 0.21}, {"measurement": "normalized DsRed fluorescence", "setting": "[2]", "value": 0.849}]}, {"smiles": "COc1cc(/C=C/C(=O)N2CCN(CC(=O)N3CCCC3)CC2)cc(OC)c1OC", "note": "[Cinepazide maleate]", "values": [{"measurement": "normalized GFP fluorescence", "setting": "[1]", "value": 0.547}, {"measurement": "normalized DsRed fluorescence", "setting": "[2]", "value": 0.533}]}, {"smiles": "CCCCOc1ccc(C(=O)CCN2CCCCC2)cc1", "values": [{"measurement": "normalized GFP fluorescence", "setting": "[1]", "value": 0.00391}, {"measurement": "normalized DsRed fluorescence", "setting": "[2]", "value": 0.36}]}, {"smiles": "CNC1(C)C2CCC(C2)C1(C)C", "note": "(configuration not stated)", "values": [{"measurement": "normalized GFP fluorescence", "setting": "[1]", "value": 0.71}, {"measurement": "normalized DsRed fluorescence", "setting": "[2]", "value": 0.669}]}, {"smiles": "CN1C(C(=O)Nc2ccccn2)=C(O)c2sccc2S1(=O)=O", "values": [{"measurement": "normalized GFP fluorescence", "setting": "[1]", "value": 0.0134}, {"measurement": "normalized DsRed fluorescence", "setting": "[2]", "value": 0.778}]}, {"smiles": "CC[C@@H]([C@H](C)O)n1ncn(-c2ccc(N3CCN(c4ccc(OC[C@@H]5CO[C@@](Cn6cncn6)(c6ccc(F)cc6F)C5)cc4)CC3)cc2)c1=O", "note": "[Posaconazole]", "values": [{"measurement": "normalized GFP fluorescence", "setting": "[1]", "value": 0.833}, {"measurement": "normalized DsRed fluorescence", "setting": "[2]", "value": 0.572}]}, {"smiles": "CC/C(=C(/CC)c1ccc(O)cc1)c1ccc(O)cc1", "values": [{"measurement": "normalized GFP fluorescence", "setting": "[1]", "value": 0.0115}, {"measurement": "normalized DsRed fluorescence", "setting": "[2]", "value": 0.065}]}, {"smiles": "CCc1nn(CCCN2CCN(c3cccc(Cl)c3)CC2)c(=O)n1CCOc1ccccc1", "values": [{"measurement": "normalized GFP fluorescence", "setting": "[1]", "value": 0.108}, {"measurement": "normalized DsRed fluorescence", "setting": "[2]", "value": 0.736}]}, {"smiles": "Nc1nc(=O)[nH]cc1F", "values": [{"measurement": "normalized GFP fluorescence", "setting": "[1]", "value": 0.282}, {"measurement": "normalized DsRed fluorescence", "setting": "[2]", "value": 0.62}]}, {"smiles": "COc1ccc(CC2c3cc(OC)c(OC)cc3CC[N+]2(C)CCC(=O)OCCCCCOC(=O)CC[N+]2(C)CCc3cc(OC)c(OC)cc3C2Cc2ccc(OC)c(OC)c2)cc1OC", "note": "(configuration not stated)", "values": [{"measurement": "normalized GFP fluorescence", "setting": "[1]", "value": 0.325}, {"measurement": "normalized DsRed fluorescence", "setting": "[2]", "value": 0.862}]}, {"smiles": "C[C@]12CCC3=C4CCC(=O)C=C4CC[C@H]3[C@@H]1CC[C@@]2(O)CC#N", "note": "[Dienogest]", "values": [{"measurement": "normalized GFP fluorescence", "setting": "[1]", "value": 0.271}, {"measurement": "normalized DsRed fluorescence", "setting": "[2]", "value": 0.746}]}, {"smiles": "CN1C2=CC(=O)/C(=N\\NC(N)=O)C=C2CC1S(=O)(=O)O", "note": "(configuration not stated) [Carbazochrome sodium sulfonate]", "values": [{"measurement": "normalized GFP fluorescence", "setting": "[1]", "value": 0.171}, {"measurement": "normalized DsRed fluorescence", "setting": "[2]", "value": 0.676}]}, {"smiles": "CCN(CC)C(=O)c1cccnc1", "values": [{"measurement": "normalized GFP fluorescence", "setting": "[1]", "value": 0.263}, {"measurement": "normalized DsRed fluorescence", "setting": "[2]", "value": 0.829}]}, {"smiles": "Cc1ncc([N+](=O)[O-])n1CCO", "values": [{"measurement": "normalized GFP fluorescence", "setting": "[1]", "value": 0.562}, {"measurement": "normalized DsRed fluorescence", "setting": "[2]", "value": 0.581}]}]}
